Values joined by “and” are separate entries in the source; they are usually repeats but may differ in a detail not shown here. Equal entries are not always repeated. Results filed as inconclusive are left out. More than one record can exist for a structure, and the calls need not agree. Active and inactive are the calls of the source. Calls follow the shape of the dose curve; as a rule, active = well fitted inhibition curve with a large enough effect; inconclusive = small, poorly fitted or top-dose-only effect; inactive = flat fitted curve, though single readings scatter.
target: Phospholipid hydroperoxide glutathione peroxidase GPX4 (Homo sapiens) (UniProt P36969); assay: Primary qHTS Assay for Inhibitors of Recombinant Selenoprotein Glutathione Peroxidase 4 (GPX4) (AID 1845192); settings: recombinant GPX4, GR-coupled NADPH fluorescence, 15 min; series mostly up to 50 µM; activity change, negative = inhibition: at the top concentration; also: nearly all actives have a fitted effect of over 65% in size
Sequence (P36969 whole entry, looked up): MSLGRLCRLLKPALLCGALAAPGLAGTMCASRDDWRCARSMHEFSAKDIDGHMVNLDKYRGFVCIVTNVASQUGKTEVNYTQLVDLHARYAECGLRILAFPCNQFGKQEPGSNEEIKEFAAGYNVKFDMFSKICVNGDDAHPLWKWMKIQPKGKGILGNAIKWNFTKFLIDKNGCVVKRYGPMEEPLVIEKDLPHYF
In short: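 NADPH consumption, followed by fluorescence at 340/450 nm between 0 and 15 min, reports GPX4 activity via coupled glutathione reductase (100 nM). Enzyme 200 nM was pre-exposed to compound 30 min; 0.5 mM cumene hydroperoxide and 1 mM GSH served as substrates.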
% is scaled to controls: 0 for no effect and ±100 for the full control effect; potency is read from the fitted curve at half-maximal effect.

**Q.** `CN1C(=O)OC(C)(C)C1=O` was tested. Which “activity change, negative = inhibition” value did it give?
**A.** 0.642% (inactive)

**Q.** Which “activity change, negative = inhibition” value does the source give for `O=C1CCC(=O)N1CO` here?
**A.** -3.75% (inactive)

**Q.** For `C[C@@H](O)[C@H]1C(=O)N2C(C(=O)[O-])=C(SC3Cn4cnc[n+]4C3)[C@H](C)[C@H]12` (stereo partly specified), which activity change, negative = inhibition is on record?
**A.** -27.3% [at 9.73 µM] (inactive)

**Q.** How did the “activity change, negative = inhibition” value turn out when `N=C(N)c1ccc(/C=C/c2ccc(C(=N)N)cc2O)cc1` was run?
**A.** -23.4% (inactive)

**Q.** For `CCCCC(O)c1ccccc1` (stereo unspecified), which “outcome” value is on record?
**A.** inactive

**Q.** Which Potency does the source give for `C=CC[C@@H]1/C=C(\C)C[C@H](C)C[C@H](OC)[C@H]2O[C@@](O)(C(=O)C(=O)N3CCCC[C@H]3C(=O)O[C@H](/C(C)=C/[C@@H]3CC[C@@H](O)[C@H](OC)C3)[C@H](C)[C@@H](O)CC1=O)[C@H](C)C[C@@H]2OC` here?
**A.** inactive and 2.82 µM (active)

**Q.** How did the “activity change, negative = inhibition” value turn out when `O=C(O)Cc1cc(I)c(Oc2ccc(O)c(I)c2)c(I)c1` was run?
**A.** 5.91% (inactive)

**Q.** For `CCSc1ccc2c(c1)N(CCCN1CCN(C)CC1)c1ccccc1S2`, which “activity change, negative = inhibition” value is on record?
**A.** -20.3% (inactive)

**Q.** `CN[C@@H]1[C@@H](O)[C@@H](O[C@@H]2[C@@H](O)[C@H](O[C@H]3O[C@H](CN)[C@@H](O)[C@H](O)[C@H]3O)[C@@H](N)C[C@H]2NC(=O)C(O)CN)OC[C@]1(C)O` (stereo partly specified) was tested. Which “outcome” value did it give?
**A.** inactive

**Q.** Which Potency does the source give for `C=C1[C@H](CO)[C@@H](O)C[C@@H]1n1cnc2c(=O)[nH]c(N)nc21` here?
**A.** inactive

**Q.** How did the Potency turn out when `COC(=O)[C@@H](N)CS` was run?
**A.** 10 µM (active)

**Q.** How did the “activity change, negative = inhibition” value turn out when `CCN1C(=O)NC(c2ccccc2)C1=O` (stereo unspecified) was run?
**A.** -20.9% (inactive)

**Q.** With `CC1(O)CCC(C(C)(C)O)CC1` (stereo unspecified) as the compound, how does the “activity change, negative = inhibition” value read?
**A.** 2.59% (inactive)

**Q.** For `CCCCC(=O)O[C@H]1CC[C@H]2[C@@H]3CCc4cc(O)ccc4[C@H]3CC[C@]12C`, which “activity change, negative = inhibition” value is on record?
**A.** -1.24% (inactive)

**Q.** For `O=C(Nc1ccc(O)cc1)c1ccccc1O`, which “activity change, negative = inhibition” value is on record?
**A.** -12.6% (inactive)

**Q.** For `CC1=CC(=C(c2ccc(N)cc2)c2ccc(N)cc2)C=CC1=N`, which “outcome” value is on record?
**A.** inactive

**Q.** With `N[C@@H](Cc1cc(I)c(Oc2ccc(O)c(I)c2)c(I)c1)C(=O)O` as the compound, how does the Potency read?
**A.** inactive and 14.1 µM (active)

**Q.** How did the “outcome” value turn out when `CC(=O)N=c1sc(S(N)(=O)=O)nn1C` was run?
**A.** inactive

**Q.** With `C[C@]12CC[C@@H]3c4ccc(OC(=O)c5ccccc5)cc4CC[C@H]3[C@@H]1CC[C@@H]2O` as the compound, how does the Potency read?
**A.** inactive

**Q.** With `CC(CN1c2ccccc2Sc2cccnc21)N(C)C` (stereo unspecified) as the compound, how does the “outcome” value read?
**A.** inactive

**Q.** With `C[C@]12CCC(=O)C[C@@H]1CC[C@@H]1[C@@H]2CC[C@]2(C)C=CC[C@@H]12` as the compound, how does the “activity change, negative = inhibition” value read?
**A.** -18.8% (inactive)

**Q.** Which “activity change, negative = inhibition” value does the source give for `CCCOc1cc(N)ccc1C(=O)OCCN(CC)CC` here?
**A.** 3.19% (inactive)

**Q.** For `O=C(OCc1ccccc1)c1cccnc1`, which “outcome” value is on record?
**A.** inactive

**Q.** For `COc1cc2c(cc1OC)[C@@H](Cc1cc(OC)c(OC)c(OC)c1)[N+](C)(CCCOC(=O)CC/C=C/CCC(=O)OCCC[N+]1(C)CCc3cc(OC)c(OC)cc3[C@H]1Cc1cc(OC)c(OC)c(OC)c1)CC2` (stereo partly specified), which “outcome” value is on record?
**A.** inactive

**Q.** With `O=C(OC[C@H]1O[C@@H](OC(=O)c2cc(O)c(O)c(OC(=O)c3cc(O)c(O)c(O)c3)c2)[C@H](OC(=O)c2cc(O)c(O)c(OC(=O)c3cc(O)c(O)c(O)c3)c2)[C@@H](OC(=O)c2cc(O)c(O)c(OC(=O)c3cc(O)c(O)c(O)c3)c2)[C@@H]1OC(=O)c1cc(O)c(O)c(OC(=O)c2cc(O)c(O)c(O)c2)c1)c1cc(O)c(O)c(OC(=O)c2cc(O)c(O)c(O)c2)c1` as the compound, how does the Potency read?
**A.** 4.47 µM (active)

**Q.** For `CCC[C@@H]1C[C@@H](C(=O)N[C@@H]([C@H]2O[C@H](SC)[C@H](O)[C@@H](O)[C@H]2O)[C@H](C)Cl)N(C)C1`, which “activity change, negative = inhibition” value is on record?
**A.** 0.0769% (inactive)

**Q.** With `CC[C@H]1OC(=O)C[C@@H](O)[C@H](C)[C@@H](O[C@@H]2O[C@H](C)[C@@H](O[C@H]3C[C@@](C)(O)[C@@H](O)[C@H](C)O3)[C@H](N(C)C)[C@H]2O)[C@@H](CC=O)C[C@@H](C)C(=O)/C=C/C(C)=C/[C@@H]1CO[C@@H]1O[C@H](C)[C@@H](O)[C@@H](OC)[C@H]1OC` as the compound, how does the “activity change, negative = inhibition” value read?
**A.** 0.0975% (inactive)

**Q.** Which Potency does the source give for `CO[C@@]1(NC(=O)C2SC(=C(C(N)=O)C(=O)O)S2)C(=O)N2C(C(=O)O)=C(CSc3nnnn3C)CS[C@@H]21` (stereo partly specified) here?
**A.** 17.8 µM (active)

**Q.** `Oc1cc(O)cc(O)c1` was tested. Which “activity change, negative = inhibition” value did it give?
**A.** -10.2% (inactive)

**Q.** Which “outcome” value does the source give for `COc1ccc2c(c1)N(C[C@H](C)CN(C)C)c1ccccc1S2` here?
**A.** inactive

**Q.** For `NC(=O)OCC(O)COc1ccc(Cl)cc1` (stereo unspecified), which “activity change, negative = inhibition” value is on record?
**A.** -17.4% (inactive)

**Q.** How did the “outcome” value turn out when `COc1ccc2c(c1)OC(C)(C)C(c1ccccc1)C2c1ccc(OCCN2CCCC2)cc1` (stereo unspecified) was run?
**A.** inactive

**Q.** For `CC(=O)Nc1c(I)c(C(=O)O)c(I)c(N(C)C(C)=O)c1I`, which “outcome” value is on record?
**A.** inactive

**Q.** For `CCOC(=O)[C@@H](N)CS`, which Potency is on record?
**A.** 14.1 µM (active)

**Q.** How did the “outcome” value turn out when `COc1ccc([C@@H]2CC(=O)c3c(O)cc(O[C@@H]4O[C@H](CO[C@@H]5O[C@@H](C)[C@H](O)[C@@H](O)[C@H]5O)[C@@H](O)[C@H](O)[C@H]4O)cc3O2)cc1O` was run?
**A.** inactive

**Q.** How did the “activity change, negative = inhibition” value turn out when `FC(F)(F)C(F)(F)C(F)(F)C(F)(F)C(F)(F)C(F)(F)F` was run?
**A.** -2.01% (inactive)
